# Data reported in PubChem BioAssay AID1611 (NINDS Approved Drug Screening Program, 2009).
# Experiment: inducers of human heat shock response, cell-based, HSE luciferase (AID 1611)
# Conditions: human cells, HSE-luciferase heat shock reporter; stronger effect = higher value
row,Compound,fold change
1,CC(C)=CCC/C(C)=C/CO,3.1
2,C#C[C@]1(OC(C)=O)CCC2C3CCC4=CC(=O)CC[C@@H]4C3CC[C@@]21C (stereo not given in full),0.92
3,CC(=O)[C@@]1(O)CCC2C3C[C@H](C)C4=CC(=O)C=CC4(C)[C@@]3(F)[C@@H](O)C[C@@]21C (stereo not given in full),1.43
4,O=C(O)c1cccnc1Nc1cccc(C(F)(F)F)c1,1.08
5,C[C@H](CS)C(=O)N1CCC[C@H]1C(=O)O,0.72
6,CC(C)NCC(O)COc1ccc(CC(N)=O)cc1 (stereo not given),0.76
7,CCc1cccc2c3c([nH]c12)C(CC)(CC(=O)O)OCC3 (stereo not given),1.02
8,CC1CCC(NC(=O)N(CCCl)N=O)CC1 (stereo not given),0.95
9,CC/C(=C(\c1ccccc1)c1ccc(OCCN(C)C)cc1)c1ccccc1,0.77
10,Cn1nnnc1SCC1=C(C(=O)O)N2C(=O)C(NC(=O)C(O)c3ccccc3)C2SC1 (stereo not given),1.15
11,O=C(O)c1cn(C2CC2)c2cc(N3CCNCC3)c(F)cc2c1=O,1.5
12,Cc1ncc([N+](=O)[O-])n1CCO,1.2
13,CC1(C)S[C@@H]2[C@H](NC(=O)[C@H](NC(=O)N3CCNC3=O)c3ccccc3)C(=O)N2C1C(=O)O (stereo not given in full),0.89
14,Nc1ncnc2c1ncn2[C@@H]1O[C@H](CO)[C@@H](O)[C@@H]1O,1.52
15,O=C(OCC(O)CO)c1ccccc1Nc1ccnc2cc(Cl)ccc12 (stereo not given),0.5
16,CC(C)Oc1ccc2c(=O)cc(-c3ccccc3)oc2c1,1.28
17,O=C(O)C1=CCNCC1,1.18
18,CCN(CC)C(C)CN1c2ccccc2Sc2ccccc21 (stereo not given),1.55
19,COc1ccc(C[C@H](N)C(=O)N[C@@H]2[C@@H](CO)OC(n3cnc4c(N(C)C)ncnc43)[C@@H]2O)cc1 (stereo not given in full),1.26
20,Cn1c(=O)[nH]c2ncn(C)c2c1=O,1.88

row,Compound,fold change
1,C[N+]1(C)C2CC[C@H]1CC(OC(=O)C(O)c1ccccc1)C2 (stereo not given in full),1.16
2,CCN(CCCCOC(=O)c1ccc(OC)c(OC)c1)C(C)Cc1ccc(OC)cc1 (stereo not given),1.27
3,CCN1CCN(C(=O)NC(C(=O)NC2C(=O)N3C(C(=O)O)=C(CSc4nnnn4C)CSC23)c2ccc(O)cc2)C(=O)C1=O (stereo not given),0.74
4,CCn1cc(C(=O)O)c(=O)c2cc(F)c(N3CCNCC3)cc21,1.06
5,N[C@@H](CCC(=O)N[C@@H](CS)C(=O)NCC(=O)O)C(=O)O,1.11
6,CCCCc1oc2ccccc2c1C(=O)c1cc(I)c(OCCN(CC)CC)c(I)c1,0.84
7,NCC(O)CC(=O)O (stereo not given),0.94
8,COC(=O)Nc1nc2ccc(Sc3ccccc3)cc2[nH]1,0.92
9,O=C(O)c1cc2cc(Cc3cccnc3)ccc2o1,0.83
10,CC(=O)Nc1nnc(S(N)(=O)=O)s1,0.33
11,Oc1c(I)cc(I)c2cccnc12,1.19
12,Cc1ccccc1N1C(=O)c2cc(S(N)(=O)=O)c(Cl)cc2NC1C (stereo not given),0.83
13,Oc1ccc(Cl)c2cccnc12,1.15
14,CC1(C)S[C@@H]2C(N3C(=O)[C@@H](c4ccccc4)NC3(C)C)C(=O)N2[C@H]1C(=O)O (stereo not given in full),1.12
15,CN1CCN(CC(=O)N2c3ccccc3C(=O)Nc3cccnc32)CC1,1.06
16,C=Cc1c(C)c2cc3[nH]c(cc4nc(cc5nc(cc1[nH]2)C(C)=C5CCC(=O)O)C(CCC(=O)O)=C4C)c(C)c3C=C,1.09
17,OCC(O)CN1CCN(c2ccccc2)CC1 (stereo not given),0.82
18,CC(C)CC(NC(=O)CCN)C(=O)O (stereo not given),1.04
19,CC(C)(Oc1ccc(CCNC(=O)c2ccc(Cl)cc2)cc1)C(=O)O,1.4
20,CO/N=C(/C(=O)NC1C(=O)N2C(C(=O)O)=C(COC(N)=O)CSC12)c1ccco1 (stereo not given),1
